Reference: PubChem BioAssay AID1159580 (chemical genetic matrix, 2015)
Hit rate of the full screen: of about 5,500 compounds, about 2,000 (36%) were called active. About 18% were inconclusive and are not listed. Rule as the data show it: active = normalized growth mostly below about 0.91 (no sharp cut-off); inconclusive = no clear call, values can overlap the other calls; inactive = mostly above about 0.92. The list shows a part of the results.

Assay: chemical genetic growth profiling, strain panel (AID 1159580);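 also: tested at 20 µM; growth read once vehicle control cultures reached saturation at 30 °C; 1 = growth at the plate median or of vehicle wells; lower values mean less growth of the strain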
Settings: growth OD

Measured: normalized growth

C#CCCCCCCCCCCCC(O)CC(O)COC(C)=O (stereo unspecified)
inactive: S. cerevisiae deletion strains, locus YKL068W, active compounds read low 0.985 | S. cerevisiae deletion strains, locus YKL085W, strain MDH1 (second series), active compounds read low 0.964 | S. cerevisiae deletion strains, locus YKL085W, strain MDH1, active compounds read low 0.964 | S. cerevisiae deletion strains, locus YKL190W, strain CNB1, active compounds read low 0.986 | S. cerevisiae deletion strains, locus YKR091W, strain srl3, active compounds read low 0.996 | S. cerevisiae deletion strains, locus YLL001W, strain dnm1, active compounds read low 0.913 | S. cerevisiae deletion strains, locus YLR039C, strain RIC1, active compounds read low 0.976 | S. cerevisiae deletion strains, locus YLR058C, strain SHM2, active compounds read low 0.965 | S. cerevisiae deletion strains, locus YLR102C, strain apc9, active compounds read low 0.968 | S. cerevisiae deletion strains, locus YLR113W, strain HOG1, active compounds read low 0.94 | S. cerevisiae deletion strains, locus YLR262C, strain YPT6, active compounds read low 0.962 | S. cerevisiae deletion strains, locus YLR268W, strain sec22, active compounds read low 0.927 | S. cerevisiae deletion strains, locus YLR330W, strain CHS5, active compounds read low 0.981 | S. cerevisiae deletion strains, locus YLR342W, strain FKS1 (second series), active compounds read low 0.856 | S. cerevisiae deletion strains, locus YLR357W, strain rsc2, active compounds read low 0.958 | S. cerevisiae deletion strains, locus YLR370C, strain arc18, active compounds read low 0.994 | S. cerevisiae deletion strains, locus YLR371W, strain rom2, active compounds read low 0.958 | S. cerevisiae deletion strains, locus YLR384C, strain iki3, active compounds read low 0.967 | S. cerevisiae deletion strains, locus YLR418C, strain cdc73, active compounds read low 0.861 | S. cerevisiae deletion strains, locus YML016C, strain PPZ1, active compounds read low 0.978 | S. cerevisiae deletion strains, locus YML124C, strain tub3, active compounds read low 0.972 | S. cerevisiae deletion strains, locus YMR078C, strain ctf18, active compounds read low 0.954 | S. cerevisiae deletion strains, locus YMR125W, strain sto1, active compounds read low 0.908 | S. cerevisiae deletion strains, locus YMR231W, strain pep5, active compounds read low 1.01 | S. cerevisiae deletion strains, locus YMR263W, strain SAP30, active compounds read low 0.966 | S. cerevisiae deletion strains, locus YMR307W, strain GAS1, active compounds read low 0.885 | S. cerevisiae deletion strains, locus YNL067W, strain RPL9B, active compounds read low 0.928 | S. cerevisiae deletion strains, locus YNL128W, strain TEP1, active compounds read low 0.961 | S. cerevisiae deletion strains, locus YNL153C, strain GIM3, active compounds read low 0.994 | S. cerevisiae deletion strains, locus YNL183C, strain NPR1, active compounds read low 0.954 | S. cerevisiae deletion strains, locus YNL233W, strain BNI4, active compounds read low 0.906 | S. cerevisiae deletion strains, locus YNL250W, strain rad50, active compounds read low 0.946 | S. cerevisiae deletion strains, locus YNL271C, strain bni1, active compounds read low 0.942 | S. cerevisiae deletion strains, locus YNL322C, strain KRE1, active compounds read low 0.98 | S. cerevisiae deletion strains, locus YNR049C, strain mso1, active compounds read low 1.01 | S. cerevisiae deletion strains, locus YOL006C, strain TOP1, active compounds read low 0.85 | S. cerevisiae deletion strains, locus YOL012C, strain htz1 1.07 | S. cerevisiae deletion strains, locus YOL147C, strain pex11, active compounds read low 0.953 | S. cerevisiae deletion strains, locus YOR061W, strain CKA2, active compounds read low 0.893 | S. cerevisiae deletion strains, locus YOR069W, strain VPS5, active compounds read low 0.992 | S. cerevisiae deletion strains, locus YOR080W, strain dia2, active compounds read low 0.952 | S. cerevisiae deletion strains, locus YOR136W, strain idh2, active compounds read low 0.934 | S. cerevisiae deletion strains, locus YOR144C, strain elg1, active compounds read low 0.973 | S. cerevisiae deletion strains, locus YOR231W, strain MKK1, active compounds read low 1.01 | S. cerevisiae deletion strains, locus YOR290C, strain snf2, active compounds read low 0.899 | S. cerevisiae deletion strains, locus YOR316C, strain cot1, active compounds read low 0.969 | S. cerevisiae deletion strains, locus YPL055C, strain LGE1, active compounds read low 0.904 | S. cerevisiae deletion strains, locus YPL241C, strain CIN2, active compounds read low 0.983 | S. cerevisiae deletion strains, locus YPL256C, strain CLN2, active compounds read low 0.981 | S. cerevisiae deletion strains, locus YPR119W, strain clb2, active compounds read low 0.97 | S. cerevisiae deletion strains, locus YPR141C, strain kar3, active compounds read low 0.979 | S. cerevisiae deletion strains, locus YPR163C, strain tif3, active compounds read low 0.961 | S. cerevisiae deletion strains, locus YPR167C, strain met16, active compounds read low 0.969 | S. cerevisiae deletion strains, strain wtn01, active compounds read low 0.928 | S. cerevisiae strains, strain wild type, active compounds read low 0.97
active: S. cerevisiae deletion strains, locus YKL009W, strain mrt4, active compounds read low 0.8 | S. cerevisiae deletion strains, locus YKL160W, strain elf1, active compounds read low 0.864 | S. cerevisiae deletion strains, locus YKR001C, strain vps1, active compounds read low 0.871 | S. cerevisiae deletion strains, locus YKR026C, strain gcn3, active compounds read low 0.843 | S. cerevisiae deletion strains, locus YLL026W, active compounds read low 0.344 | S. cerevisiae deletion strains, locus YLL041C, strain sdh2, active compounds read low 0.542 | S. cerevisiae deletion strains, locus YLR027C, strain aat2, active compounds read low 0.478 | S. cerevisiae deletion strains, locus YLR221C, strain rsa3, active compounds read low 0.305 | S. cerevisiae deletion strains, locus YLR258W, strain gsy2, active compounds read low 0.493 | S. cerevisiae deletion strains, locus YLR262C, strain YPT6 (second series), active compounds read low 0.726 | S. cerevisiae deletion strains, locus YLR320W, strain mms22, active compounds read low 0.647 | S. cerevisiae deletion strains, locus YLR342W, strain FKS1, active compounds read low 0.647 | S. cerevisiae deletion strains, locus YML032C, strain rad52, active compounds read low 0.868 | S. cerevisiae deletion strains, locus YML120C, strain ndi1, active compounds read low 0.171 | S. cerevisiae deletion strains, locus YMR058W, strain fet3, active compounds read low 0.749 | S. cerevisiae deletion strains, locus YMR129W, active compounds read low 0.316 | S. cerevisiae deletion strains, locus YMR205C, strain PFK2, active compounds read low 0.507 | S. cerevisiae deletion strains, locus YMR223W, strain ubp8, active compounds read low 0.889 | S. cerevisiae deletion strains, locus YNL071W, strain lat1, active compounds read low 0.208 | S. cerevisiae deletion strains, locus YNL209W, strain ssb2, active compounds read low 0.886 | S. cerevisiae deletion strains, locus YNL248C, strain rpa49, active compounds read low 0.84 | S. cerevisiae deletion strains, locus YNL298W, strain CLA4, active compounds read low 0.786 | S. cerevisiae deletion strains, locus YNL307C, strain MCK1, active compounds read low 0.744 | S. cerevisiae deletion strains, locus YNL322C, strain KRE1 (second series), active compounds read low 0.633 | S. cerevisiae deletion strains, locus YNR052C, strain pop2, active compounds read low 0.896 | S. cerevisiae deletion strains, locus YOR001W, strain rrp6, active compounds read low 0.397 | S. cerevisiae deletion strains, locus YOR070C, strain gyp1, active compounds read low 0.878 | S. cerevisiae deletion strains, locus YOR083W, strain WHI5, active compounds read low 0.866 | S. cerevisiae deletion strains, locus YOR106W, strain vam3, active compounds read low 0.442 | S. cerevisiae deletion strains, locus YOR184W, strain ser1, active compounds read low 0.774 | S. cerevisiae deletion strains, locus YOR265W, strain rbl2, active compounds read low 0.926 | S. cerevisiae deletion strains, locus YOR270C, strain vph1, active compounds read low 0.506 | S. cerevisiae deletion strains, locus YPL051W, strain arl3, active compounds read low 0.831 | S. cerevisiae deletion strains, locus YPL078C, strain atp4, active compounds read low 0.829 | S. cerevisiae deletion strains, locus YPL106C, strain sse1, active compounds read low 0.58 | S. cerevisiae deletion strains, locus YPL240C, strain hsp82, active compounds read low 0.342
